Consider 40 compounds from PubChem BioAssay (NCI).

About 83,000 compounds went through this panel and 20% of them were active in at least one assay; those are over-represented in the sample as a whole.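 Step 1: grow cells in 96-well plates. Step 2: add test compound at a single concentration. Step 3: incubate 48 h. Step 4: record percent growth.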 Unmarked numbers belong to inactive results. Activity calls are given as the source filed them. Rule for the calls: active = growth percent below 10; inactive = the rest.

The subject of the assay is HL-60(TB) leukemia. As to the kind of experiment: NCI-60 one-dose screen, 48 h (100 = growth as untreated, 0 = no growth, -100 = all killed). Particulars: 10 µM unless noted.
Regarding `O=C(CCN1C(=O)/C(=C/c2ccc(F)cc2)SC1=S)N1CCOCC1`, the growth is 86.4%.
Next, `CCCCSc1nc(NCCc2c[nH]c3ccccc23)c(C#N)c(-c2ccc(OC)cc2)n1`: 42.5%; `COc1ccc(-n2c(SCC(=O)NNS(=O)(=O)c3ccccc3)nc3ccc(Cl)cc3c2=O)cc1`: 107%.
Consider `CN(C)c1nc(NCCNS(=O)(=O)c2ccc(C3=Nc4c(N)nc(N)nc4NC(c4ccc(C(F)(F)F)cc4)C3)cc2)nc(Nc2ccc(F)cc2)n1` (stereo not given), for which the growth was -13.7% (active).
Next, `COc1ccc(/C=C/c2nc3ccccc3n3c(-c4cccc([N+](=O)[O-])c4)nnc23)cc1`: -49.3% (active); `O=C(NO)c1ccc(CNC(=O)[C@H]2Cc3c([nH]c4ccccc34)[C@H](c3ccccc3)N2)cc1`: 0.371% (active); `CCCn1c(NC(=O)c2cccc(C(N)=O)c2)nc2ccc(CN3CCCCC3)cc21`: 72.9%.
On to `Cn1cc(-c2cc(N)n3nc(-c4cn(C)c5ccccc45)cc3n2)c2cc(Br)ccc21`, for which the growth is -32.3% (active).
As to `COc1ccc(CCN2C(=O)/C(=C/c3csc(C#N)n3)SC2=S)cc1`, the growth is -23.8% (active).
On to `CCOC(=O)C1=C(N)N(c2ccccc2)C2=C(C(=O)CC(C)(C)C2)C1c1ccc(Cl)cc1Cl` (stereo not given), for which the growth is 1.24% (active).
As for `C=C1CCC2C3(C)COC(c4cccc(F)c4)OC3CCC2(C)C1C/C=C1/C(=O)OCC1O` (stereo not given), the figure is 4.43% (active); as for `CCOC(=O)c1ccc(Nc2nc(NN)nc(-c3ccc(F)cc3)c2C#N)cc1`, 88%.
Next, `C#CCOc1cc(N(CC)CC)ccc1C(C(=O)NC(C)(C)C)N(C(=O)C1CCc2cc(F)ccc2O1)c1ccccc1F` (stereo not given): -13.5% (active); `COc1nc(N)ncc1-c1ccc2ncnc(N3CCc4cc(F)c(Cl)cc43)c2c1`: 47%; `Cc1ccc(O)cc1Nc1nc(SCCN2CCOCC2)nc2c1cnn2CC(Cl)c1ccc(Br)cc1` (stereo not given): -49.7% (active).
Next, `O=C(c1ccc(Cl)cc1)C1[C@H](c2ccccc2Cl)[C@@H](c2ccccc2)NC12C(=O)Nc1ccc(Cl)cc12` (stereo not given in full): -39.9% (active); `Cc1ccc(C(=O)Nc2cc(-n3cnc(F)c3)cc(C(F)(F)F)c2)cc1C#Cc1cnc2cccnn12`: 23.5%; `CN(C)c1ccnc(CNCCSC2(c3ccc(C(F)(F)F)cc3)c3ccccc3C=Cc3ccccc32)c1`: -34.1% (active).
Regarding `CC(=O)c1ccc2c(N)c(C(=O)Nc3ccc(C(F)(F)F)cc3)sc2n1`, the growth is 50%.
Next, `COc1ccc([C@H](C)Nc2nc(Cl)nc3ccccc23)cc1`: 7.64% (active).
As for `Cc1noc2c(Cc3ccc([N+](=O)[O-])cc3)nn(CC(=O)N/N=C/c3ccc(Cl)cc3)c(=O)c12`, the figure is 87.5%.
Next, `O=CNc1cccc(-n2cnc3cc(-c4ccc(O)cc4)ccc32)c1`: 8.14% (active).
Take `CC12CC[C@@H]3[C@]4(C)COC(c5cn[nH]c5-c5ccc(Cl)cc5)O[C@@H]4CC[C@@]3(C)[C@@H]1CC(C1=CCOC1=O)O2` (stereo not given in full): the growth is 3.37% (active).
Next, `COc1ccc(C(=O)COc2ccc(NC(=O)Nc3ccccc3)cc2)cc1`: 91.6%; `Oc1ccc(Cl)c(Nc2nc(SCCN3CCOCC3)nc3c2cnn3CC(Cl)c2ccc(Br)cc2)c1` (stereo not given): -36.2% (active); `Cc1ccc(C2CC(c3ccc(S(=O)(=O)NCCNc4nc(N(C)C)nc(N5CCOCC5)n4)cc3)=Nc3c(N)nc(N)nc3N2)cc1` (stereo not given): 35.8%.
For `O=C(COc1ccc(NC(=O)Nc2ccccc2)cc1)N=Nc1c(O)[nH]c2ccc([N+](=O)[O-])cc12`, the growth is 23.4%.
`Fc1ccc(-c2csc(Nc3cccc(Nc4nc(-c5ccc(F)cc5)cs4)c3)n2)cc1`: the growth is 74.3%.
`c1n[nH]cc1-c1nc2ccc3[nH]ncc3c2c2c1CC1(CCOCC1)CC2`: the growth was 26.5%.
`COc1ccc(C(=O)Nc2sc3c(c2C#N)CCC(=O)C3)cc1C(F)(F)F`: the growth is -12% (active).
Next, `COc1ccc(C(=O)c2c(N)c(C#N)cn2-c2ccc([N+](=O)[O-])cc2)cc1`: 97.5%; `O=C(CNc1nc(-c2ccccc2)cs1)Nc1cccc(Cl)c1`: -2.63% (active); `COc1ccc2[nH]cc(-c3cc(N)n4nc(-c5c[nH]c6ccccc56)cc4n3)c2c1`: -44.7% (active).
Next, `COc1ccc2nc(NC(=O)c3ccc(N(C)C)cc3)sc2c1`: 51.5%; `Nc1nnc(-c2c[nH]c3ccc(Br)cc23)c(-c2c[nH]c3ncc(Br)cc23)n1`: 23.1%; `COc1ccc(/C=C/C(=O)c2ccc(NC(=O)CN3C(=O)NC(C)(c4ccccc4)C3=O)cc2)cc1` (stereo not given): 67.3%.
For `OCCNc1oc(-c2ccccc2)nc1[P+](c1ccccc1)(c1ccccc1)c1ccccc1`, the growth is -29.6% (active).
As for `CC1=C(C(=O)c2ccccc2)C(c2cccc(Cl)c2Cl)n2c(nc3ccccc32)N1` (stereo not given), the figure is 36.1%; as for `CCCCNc1ccc2c3c(cccc13)C(=O)N(NCC(O)COc1ccc3c(C)cc(=O)oc3c1)C2=O` (stereo not given), 100%.
Next, `Cc1nc(Nc2ccccn2)sc1C1=NNC(c2ccccc2F)C1` (stereo not given): 4.96% (active).
